In PubChem BioAssay (Tox21):
Records with an inconclusive call do not appear. A call without a number means that no potency is given here. Values without a mark were called inactive. The source made the active and inactive calls. The call rests on the fitted dose curve; in most records, active means well fitted curve in the direction sought with a large enough effect in the repeat runs; inconclusive means weak or mixed curves; inactive means no such curve, though single readings can be large; an effect the other way counts as inactive or inconclusive. Residues, ends and D or L forms follow the SMILES beside them.

Key:
[1] = target: Nuclear receptor subfamily 1 group I member 2 (Rattus norvegicus) (UniProt Q9R1A7); experiment: Rat pregnane X receptor (rPXR) activation by small molecules, qHTS assay (AID 1346983); settings: rPXR luciferase reporter cells, One-Glo luminescence, 24 h; max activation: stronger effect = higher value; further: nearly all actives have a fitted effect of over 20% in size
Procedure, shortened: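 Cell-based rPXR activation assay: rPXR cells, 2,000 per well, rested 5hr at 37 C, then exposed to compounds in DMSO for 24 hr at 37 C. Luciferase activity read by One-Glo luminescence after 30 min at room temperature.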

[2] = target: Nuclear receptor subfamily 1 group I member 2 (Homo sapiens) (UniProt O75469); experiment: CYP3A4 induction through human pregnane X receptor (PXR) by small molecules, qHTS assay (AID 1346984); further: nearly all actives have a fitted effect of over 40% in size
Procedure, shortened: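 qHTS, concentration-response format: HepG2 DPX-2 line, PXR/CYP3A4-luc. Exposure 24 h, 37C. Substrate Luciferin-IPA 3uM final, 3 h. Detection One-Glo, 30 min RT.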

[3] = target: Nuclear receptor subfamily 1 group I member 2 (Homo sapiens) (UniProt O75469); experiment: Human pregnane X receptor (PXR) activation by small molecules, qHTS assay (AID 1346985); further: nearly all actives have a fitted effect of over 40% in size
Procedure, shortened: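 DPX-2 cells (HepG2 co-transfected with a PXR response element and a CYP3A4-promoter luciferase construct) were seeded at 2,000 per well, rested 5 hr at 37C, then exposed to DMSO-dissolved compounds for 24 hr. Activation was read as luciferase luminescence.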
Potency means the concentration at half of the fitted maximal effect.

Sequence of Nuclear receptor subfamily 1 group I member 2 (Rattus norvegicus) (Q9R1A7 whole entry, looked up): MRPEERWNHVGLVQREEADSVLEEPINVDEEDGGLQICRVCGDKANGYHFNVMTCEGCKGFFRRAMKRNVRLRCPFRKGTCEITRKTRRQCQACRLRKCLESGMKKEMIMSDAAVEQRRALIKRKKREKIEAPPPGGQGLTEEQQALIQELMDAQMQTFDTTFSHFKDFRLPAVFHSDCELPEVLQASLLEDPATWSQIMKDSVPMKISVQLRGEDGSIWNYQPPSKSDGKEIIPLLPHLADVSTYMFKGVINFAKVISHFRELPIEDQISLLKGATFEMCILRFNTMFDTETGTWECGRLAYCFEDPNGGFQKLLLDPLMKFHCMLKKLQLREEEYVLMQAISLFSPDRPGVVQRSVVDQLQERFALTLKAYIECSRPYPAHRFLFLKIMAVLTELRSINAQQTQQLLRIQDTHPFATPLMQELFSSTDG

CCc1ncnc2cc(OC)c(OC)cc12
max activation [1]: -3.13% | Potency [2]: inactive | Potency [3]: inactive

CNC(=O)C[C@@H](N)C(=O)N[C@@H](C(=O)N[C@@H]1C(=O)N2[C@@H]1SC(C)(C)[C@@H]2C(=O)O)c1ccc(O)cc1
max activation [1]: -2.18% | Potency [2]: inactive | Potency [3]: inactive

CCN(CC)C(=O)[C@]1(c2ccccc2)C[C@@H]1CN
max activation [1]: -2.63% | Potency [2]: inactive | Potency [3]: inactive

CC(=O)OCC(=O)[C@@]1(O)CC[C@H]2[C@@H]3CCC4=CC(=O)CC[C@]4(C)C3=CC[C@@]21C
max activation [1]: -1.67% | Potency [2]: inactive | Potency [3]: inactive

NC[C@H]1O[C@H](O[C@H]2[C@H](O)[C@@H](O[C@H]3O[C@H](CO)[C@@H](O)[C@H](N)[C@H]3O)[C@H](N)C[C@@H]2N)[C@H](N)C[C@@H]1O
max activation [1]: 7.07% | Potency [2]: inactive | Potency [3]: inactive

CO/N=C(\C(=O)N[C@@H]1C(=O)N2C(C(=O)O)=C(C[N+]3(C)CCCC3)CS[C@H]12)c1csc(N)n1
max activation [1]: -0.506% | Potency [2]: inactive | Potency [3]: inactive

CC1CCCC(C)N1NC(=O)c1ccc(Cl)c(S(N)(=O)=O)c1 (configuration not stated)
max activation [1]: -4.09% | Potency [2]: inactive | Potency [3]: inactive

C=C1[C@@H]2CC[C@@H](C2)C1(C)C
max activation [1]: -3.65% | Potency [2]: inactive | Potency [3]: inactive

C=CC[N@@+]12CC[C@@]34c5ccccc5N5/C=C6/[C@H]7C[C@H]8[C@@]9(CC[N@@+]8(CC=C)C/C7=C/CO)c7ccccc7N(/C=C(/[C@@H](C[C@@H]31)/C(=C\CO)C2)[C@H]54)[C@@H]69
max activation [1]: 3.06% | Potency [2]: inactive | Potency [3]: inactive

NC(=O)c1cc[n+](CC2=C(C(=O)O)N3C(=O)[C@@H](NC(=O)C(c4ccccc4)S(=O)(=O)[O-])[C@H]3SC2)cc1 (some centres not stated)
max activation [1]: -2.77% | Potency [2]: inactive | Potency [3]: inactive

N[C@H](CO)C(=O)O
max activation [1]: -0.898% | Potency [2]: inactive | Potency [3]: inactive

CC(C)=CCC/C(C)=C/CC/C(C)=C/CC/C=C(\C)CC/C=C(\C)CCC=C(C)C
max activation [1]: -2.04% | Potency [2]: inactive | Potency [3]: inactive

NC(=O)[C@@H]1CCCN1C(=O)[C@H](Cc1cnc[nH]1)NC(=O)[C@@H]1CCC(=O)N1
max activation [1]: -0.96% | Potency [2]: inactive | Potency [3]: inactive

Nc1nc(NC2CC2)c2ncn([C@@H]3C=C[C@@H](CO)C3)c2n1
Potency [1]: 5.01 µM (active) | Potency [2]: inactive | Potency [3]: 7.08 µM (active)

C[C@H](NCCc1ccc(O)cc1)[C@H](O)c1ccc(O)cc1
max activation [1]: -4.49% | Potency [2]: inactive | Potency [3]: inactive

CC12CCC(C[N+](C)(CCC[N+](C)(C)C)C1)C2(C)C (configuration not stated)
max activation [1]: -1.76% | Potency [2]: inactive | Potency [3]: inactive

CCCC(CCC)C(=O)OC1C[C@H]2CC[C@@H](C1)[N+]2(C)C (some centres not stated)
max activation [1]: -0.777% | Potency [2]: inactive | Potency [3]: inactive

CCN(CC)CCOC[C@H]1O[C@@H](O)[C@H](OCCN(CC)CC)[C@@H](O)[C@@H]1O
max activation [1]: -3.03% | Potency [2]: inactive | Potency [3]: inactive

CC/C(=C(/CC)c1ccc(OP(=O)(O)O)cc1)c1ccc(OP(=O)(O)O)cc1
max activation [1]: -1.74% | Potency [2]: inactive | Potency [3]: inactive

CC[C@H]1OC(=O)C[C@@H](O)[C@H](C)[C@@H](O[C@@H]2O[C@H](C)[C@@H](O[C@H]3C[C@@](C)(O)[C@@H](O)[C@H](C)O3)[C@H](N(C)C)[C@H]2O)[C@@H](CC=O)C[C@@H](C)C(=O)/C=C/C(C)=C/[C@@H]1CO[C@@H]1O[C@H](C)[C@@H](O)[C@@H](OC)[C@H]1OC
max activation [1]: 0.133% | Potency [2]: inactive | Potency [3]: inactive

FC(F)(F)C(F)(F)C(F)(F)C(F)(F)C(F)(F)F
max activation [1]: -2.03% | Potency [2]: inactive | Potency [3]: inactive

CCOc1ccc(S(=O)(=O)O)c2cccnc12
max activation [1]: -0.221% | Potency [2]: inactive | Potency [3]: inactive

O=C(O)[C@@H]1C[C@H](CP(=O)(O)O)CCN1
max activation [1]: -5.85% | Potency [2]: inactive | Potency [3]: inactive

CC(C)=CCC/C(C)=C/CC/C(C)=C/CC/C(C)=C/CC1=C(C)C(=O)c2ccccc2C1=O
max activation [1]: -1.32% | Potency [2]: inactive | Potency [3]: inactive

Cc1cc(-c2ccc(N=Nc3ccc4c(S(=O)(=O)O)cc(S(=O)(=O)O)c(N)c4c3O)c(C)c2)ccc1N=Nc1ccc2c(S(=O)(=O)O)cc(S(=O)(=O)O)c(N)c2c1O
max activation [1]: -5.28% | Potency [2]: inactive | Potency [3]: inactive

CC[C@@H](C(=O)[C@@H](C)[C@@H](O)[C@H](C)CCc1ccc(C)c(O)c1C(=O)O)[C@H]1O[C@](CC)([C@H]2CC[C@](O)(CC)[C@H](C)O2)C[C@@H]1C
max activation [1]: -6.82% | Potency [2]: inactive | Potency [3]: 8.91 µM (active)

C[C@@H]1C[C@H]2[C@@H]3C[C@H](F)C4=CC(=O)C=C[C@]4(C)[C@@]3(Cl)[C@@H](O)C[C@]2(C)[C@H]1C(=O)COC(=O)C(C)(C)C
Potency [1]: 2.82 µM (active) | Potency [2]: inactive | Potency [3]: inactive

CO/N=C(\C(=O)N[C@@H]1C(=O)N2C(C(=O)O)=C(COC(C)=O)CS[C@H]12)c1csc(N)n1 (stereo in doubt)
max activation [1]: -7.73% | Potency [2]: inactive | Potency [3]: inactive

CC/C=C\C/C=C\C/C=C\C/C=C\C/C=C\CCCC(=O)O
max activation [1]: -0.855% | Potency [2]: inactive | Potency [3]: inactive

O=C1c2c(O)cccc2[C@H]([C@@H]2O[C@H](CO)[C@@H](O)[C@H](O)[C@H]2O)c2cc(CO)cc(O)c21
max activation [1]: 0.818% | Potency [2]: inactive | Potency [3]: inactive

NC(=O)[C@H]1O[C@@H](O)[C@H](O)[C@@H](O)[C@@H]1O
max activation [1]: -0.18% | Potency [2]: inactive | Potency [3]: inactive

CCCCCCCCCCCCCC(=O)OCC(COP(=O)([O-])OCC[N+](C)(C)C)OC(=O)CCCCCCCCCCCCC (configuration not stated)
max activation [1]: -1.21% | Potency [2]: inactive | Potency [3]: inactive

CSCCC(N)C(=O)O (configuration not stated)
max activation [1]: -0.631% | Potency [2]: inactive | Potency [3]: inactive

CC(=O)OCC(=O)[C@@]1(O)CC[C@H]2[C@@H]3C[C@H](C)C4=CC(=O)C=C[C@]4(C)[C@H]3[C@@H](O)C[C@@]21C
Potency [1]: 7.94 µM (active) | Potency [2]: inactive | Potency [3]: inactive

C/C=C/C1=C(C(=O)O)N2C(=O)[C@@H](NC(=O)[C@H](N)c3ccc(O)cc3)[C@H]2SC1
max activation [1]: -4.1% | Potency [2]: inactive | Potency [3]: inactive

CC1(C)S[C@@H]2[C@H](NC(=O)[C@@H](NC(=O)N3CCNC3=O)c3ccccc3)C(=O)N2[C@H]1C(=O)O
max activation [1]: -1.76% | Potency [2]: inactive | Potency [3]: inactive

CC(C)CCC[C@@H](C)[C@H]1CC[C@H]2[C@@H]3CC=C4C[C@@H](O)CC[C@]4(C)[C@H]3CC[C@]12C
max activation [1]: -2.66% | Potency [2]: inactive | Potency [3]: inactive

OCl
max activation [1]: 0.862% | Potency [2]: inactive | Potency [3]: inactive

CO[C@H]1C[C@H](O[C@H]2[C@H](C)[C@@H](O[C@@H]3O[C@H](C)C[C@H](N(C)C)[C@H]3O)[C@@H](C)C[C@]3(CO3)C(=O)[C@H](C)[C@@H](O)[C@@H](C)[C@@H](C)OC(=O)[C@@H]2C)O[C@@H](C)[C@@H]1O
max activation [1]: 3.2% | Potency [2]: inactive | Potency [3]: inactive

CC(CNC(=O)c1cccnc1)NC(=O)c1cccnc1 (configuration not stated)
max activation [1]: -2.47% | Potency [2]: inactive | Potency [3]: inactive

NCC1CCC(C(=O)O)CC1 (configuration not stated)
max activation [1]: -1.27% | Potency [2]: inactive | Potency [3]: inactive

Oc1ccc(Cl)c2c1CCC2
max activation [1]: 0.0185% | Potency [2]: inactive | Potency [3]: inactive

O=C(CCCN1CCN2CCCC2C1)c1ccc(F)cc1 (configuration not stated)
max activation [1]: 1.23% | Potency [2]: inactive | Potency [3]: inactive

CC(C)[C@H](NC(=O)[C@H](CC(=O)O)NC(=O)[C@H](CCCCN)NC(=O)[C@@H](N)CCCN=C(N)N)C(=O)N[C@@H](Cc1ccc(O)cc1)C(=O)O (H-RKDVY-OH)
max activation [1]: -1.21% | Potency [2]: inactive | Potency [3]: inactive

NCC[C@H](O)C(=O)N[C@@H]1C[C@H](N)[C@@H](O[C@H]2O[C@H](CN)CC[C@H]2N)[C@H](O)[C@H]1O[C@H]1O[C@H](CO)[C@@H](O)[C@H](N)[C@H]1O
max activation [1]: -1.85% | Potency [2]: inactive | Potency [3]: inactive

COc1cc2c(cc1OC)[C@@H](Cc1cc(OC)c(OC)c(OC)c1)[N+](C)(CCCOC(=O)CC/C=C/CCC(=O)OCCC[N+]1(C)CCc3cc(OC)c(OC)cc3[C@H]1Cc1cc(OC)c(OC)c(OC)c1)CC2 (some centres not stated)
max activation [1]: -6.15% | Potency [2]: inactive | Potency [3]: inactive

CN[C@H](CC(C)C)C(=O)N[C@H]1C(=O)N[C@@H](CC(N)=O)C(=O)N[C@H]2C(=O)N[C@H]3C(=O)N[C@H](C(=O)N[C@@H](C(=O)O)c4cc(O)cc(O)c4-c4cc3ccc4O)[C@H](O)c3ccc(c(Cl)c3)Oc3cc2cc(c3O[C@@H]2O[C@H](CO)[C@@H](O)[C@H](O)[C@H]2O[C@H]2C[C@](C)(N)C(O)[C@H](C)O2)Oc2ccc(cc2Cl)[C@H]1O (some centres not stated)
max activation [1]: -3.51% | Potency [2]: inactive | Potency [3]: inactive

CN1C(=O)C[C@@H](C(=O)N[C@@H](Cc2cnc[nH]2)C(=O)N2CCC[C@H]2C(N)=O)NC1=O
max activation [1]: -0.675% | Potency [2]: inactive | Potency [3]: inactive

COC(=O)C[C@](O)(CCCC(C)(C)O)C(=O)O[C@@H]1C(OC)=CC23CCCN2CCc2cc4c(cc2[C@H]13)OCO4 (some centres not stated)
max activation [1]: -15.5% | Potency [2]: inactive | Potency [3]: inactive

CN(C)CCC(O)(c1ccccc1)c1ccccc1Cl (configuration not stated)
max activation [1]: 2.06% | Potency [2]: 12.6 µM (active) | Potency [3]: 15.8 µM (active)

OCC1(CO)COC(C(Cl)(Cl)Cl)OC1
max activation [1]: -2.81% | Potency [2]: inactive | Potency [3]: inactive

NC(=S)NS(=O)(=O)c1ccc(N)cc1
max activation [1]: -1.97% | Potency [2]: inactive | Potency [3]: inactive

O=C(O)Cc1nn(Cc2ccc(Br)cc2F)c(=O)c2ccccc12
max activation [1]: 0.657% | Potency [2]: inactive | Potency [3]: inactive

O=C1C2CC3CC1CC(O)(C3)C2
max activation [1]: -3.68% | Potency [2]: inactive | Potency [3]: inactive
